Screening results from PubChem BioAssay.
CCHF vOTU inh: blocks the CCHF virus ovarian tumor domain protease | CCHFV vOTU protease, Pep-AMC fluorescence | inhibition, % at 11.5 µM | 370,000 tested, 0.55% active; in the data active = inhibition above about 30%; also: 0% = vehicle wells with enzyme and 100% = no enzyme wells
PrPC TRFRET: cell surface PrPC inhibition, primary TR-FRET screen | 370,000 tested, 0.43% active | inhibition, % at 13.8 µM | TR-FRET read-out | AID 720596; in the data active = inhibition above about 24%; also: 0% = median of the test wells and 100% = reference compound wells
TcdB inh: blocks C. difficile toxin B glycohydrolase activity; P18177; TcdB glycohydrolase enzymatic assay, plate reader; 350,000 tested, 0.24% active; inhibition, % at 9.99 µM; in the data active = inhibition above about 10%
PriA SSB inh: K. pneumoniae PriA-SSBct interaction inhibition | AlphaScreen SSBct-PriA binding, biotinylated peptide | inhibition, % at 33 µM | 430,000 tested, 0.6% active; in the data active = inhibition mostly above about 37%, no sharp cut-off; inactive = mostly below about 20%;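 also: plate controls were negative control peptide for no effect and reference peptide for full effect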
DUSP3 inh: inhibitors of human VHR1 phosphatase (DUSP3). recombinant VHR phosphatase, pNPP absorbance. P51452. 290,000 tested, 0.52% active. inhibition, % at 13.3 µM. AID 1654; in the data active = inhibition above about 50%
Vc quorum ag-1: quorum light induction in luxS cqsA deficient V. cholerae | activation, % at 18.7 µM | V. cholerae BH1578 lux reporter, luminescence, 6 h | 350,000 tested, 0.16% active; in the data active = activation mostly above about 9.7%, no sharp cut-off
Vc quorum ag-2: inducers of V. cholerae quorum light production without autoinducers; shares compounds with Vc quorum ag-1; V. cholerae BH1578 lux reporter, luminescence, 6 h; activation, % at 50 µM; 620 tested, under 10 active; call rule not given here
HeLa tox: HeLa cell viability loss at 24 h | shares compounds with Vc quorum ag-1 | CellTiter-Glo ATP luminescence | activity change, negative = cytotoxicity, % at 35 µM | 25 tested, under 10 active | AID 624140;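 active = signal drop with fitted half-maximal concentration at or below twice the highest valid dose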
Starred values were filed as active, the others as inactive; i = inactive; · = not tested or not shown; + = active, no number. In the library only some 1.5% were active in any assay of this set; here they are far more common.

SMILES	CCHF vOTU inh	PrPC TRFRET	TcdB inh	PriA SSB inh	DUSP3 inh	Vc quorum ag-1	others
O=C(Nc1nccs1)C(NS(=O)(=O)c1ccc(Br)s1)c1ccccc1 (centres undefined)	7.3	-1.7	·	-12.0	5.0	25.0*	Vc quorum ag-2=0.4
COc1cc(C(N)=O)cc(Br)c1OC	0.7	-8.1	·	-7.7	2.4	25.0*	Vc quorum ag-2=0.3
CC1CCC(=NNc2ccc(C(F)(F)F)cc2[N+](=O)[O-])CC1 (centres undefined)	-3.9	-4.7	-1.2	72.8*	-1.0	1.1
CC(OC(=O)Cn1cnc2c1c(=O)n(C)c(=O)n2C)C(=O)c1ccccc1 (centres undefined)	-2.7	-4.0	3.7	-15.2	·	14.3	Vc quorum ag-2=0.6
O=C(Nc1ccc(Nc2ccccc2)cc1)C(=O)c1c[nH]c2ccccc12	·	·	·	48.0*	·	·
Cn1c(Cn2cnc(Cl)c2Cl)nc2ccccc21	13.2	-4.2	·	-6.2	25.9	16.7*	Vc quorum ag-2=0.2
O=C1NNC(c2ccccc2)=N/C1=C\c1ccco1	5.5	-5.7	-0.1	3.9	14.4	i
COc1ccc(C)cc1NC(=O)CSc1nc2c(sc(=S)n2-c2ccc(C)cc2)c(=O)n1C	·	·	·	3.0	·	·
CC(C)CCN1CC(C(=O)N2CCN(c3ccc(F)cc3)CC2)CC1=O (centres undefined)	1.5	-0.8	·	-2.2	13.2	16.7*	Vc quorum ag-2=0.2
c1cn2cc(CN3CCOCC3)nc2s1	-16.5	2.3	·	-4.5	4.9	12.5	Vc quorum ag-2=0.0
Cc1cccc(C(=O)OCC(=O)c2ccc3c(c2)NC(=O)CO3)c1	-0.3	-1.1	0.8	-20.1	·	-1.0
CC/C(=C\c1ccc(N(C)C)cc1)c1ccncc1	-3.4	-0.1	-3.2	49.0*	·	·
CC(C)NC(=O)COc1ccc(S(=O)(=O)N2CCCC2)cc1	-4.4	10.5	-0.5	1.6	-16.2	i
CC(C)(C)c1ccc(C(=O)OCC(=O)NC2CC2)cc1	-13.3	2.5	2.6	-6.5	·	25.8	Vc quorum ag-2=18.4
O=C(O)C1C2CCC(C2)C1C(=O)Nc1cc(F)ccc1F (centres undefined)	-7.4	3.4	·	-5.6	12.0	16.7*	Vc quorum ag-2=-0.1
CCS(=O)(=O)N1CCN(C(=O)CCC2CCCC2)CC1	-11.8	-0.7	·	2.3	-8.8	27.8*	Vc quorum ag-2=5.6
CC1=CC(C)(C)Nc2ccc(OC(=O)C(C)N3C(=O)c4ccccc4C3=O)cc21 (centres undefined)	-3.3	-6.6	·	42.5*	12.7	-4.3
COc1ccc(CNC(=O)Cn2nc(C)n3cccc3c2=O)cc1	-11.0	8.7	0.6	7.8	2.8	-0.2
O=[N+]([O-])c1ccc(S(=O)(=O)NCC(c2cccnc2)N2CCc3ccccc32)cc1 (centres undefined)	-5.1	-37.3	-0.2	8.3	·	14.3	Vc quorum ag-2=0.0
COc1ccc(OC)c(S(=O)(=O)Nc2ccc3c(c2)N(C(C)=O)CC3)c1	·	·	·	-4.0	·	·
O=C(Oc1ccc2ccc(OC(=O)N3CCOCC3)cc2c1)N1CCOCC1	-6.4	-4.5	·	-23.8	-1.4	16.7*	Vc quorum ag-2=11.2
CCc1nc2c(OCC(=O)C(C)(C)C)cccn2c1N(C=O)CC(=O)N(C)C	-3.3	6.0	0.4	·	·	-0.4
CCC(NC(=O)Nc1nccs1)(C(F)(F)F)C(F)(F)F	0.9	1.1	·	-2.1	41.4	16.7*	Vc quorum ag-2=0.6
CCOC(=O)/C=c1\s/c(=C\c2c(OC)ccc3ccccc23)c(=O)n1CC(=O)NCC1CCCO1 (centres undefined)	-0.1	7.0	0.5	·	6.5	i
Cc1ccc(S(=O)(=O)CCc2nnc(NC(=O)c3ccccn3)s2)cc1	·	·	·	85.5*	-4.4	i
SMILES	CCHF vOTU inh	PrPC TRFRET	TcdB inh	PriA SSB inh	DUSP3 inh	Vc quorum ag-1	others
Cc1cc2cc(CNC(=S)NC3CCCCC3)ccc2n1C	-1.4	5.3	-0.1	58.8*	7.7	-0.3
CN(CC(=O)NCCN1CCOCC1)S(=O)(=O)c1ccc(Cl)cc1	-9.2	-10.5	3.1	-10.6	·	36.7*	Vc quorum ag-2=0.6
O=[N+]([O-])c1ccc(Nc2ccc(Oc3ccc(Nc4ccc([N+](=O)[O-])c5nonc45)cc3)cc2)c2nonc12	·	·	·	43.6	·	·
O=S(=O)(CCc1ccccc1)NCC(c1ccsc1)N1CCc2ccccc2C1 (centres undefined)	·	·	·	-4.0	·	·
CCn1ccnc1CN(C)Cc1cn(-c2cccc(C)c2)nc1-c1cccc(F)c1	7.6	9.1	2.8	-3.5	8.4	4.0
CCn1c(C)nc2cc(C(=O)N/N=C/c3ccc(OC)c(O)c3)ccc21	16.6	-11.0	10.8*	·	5.4	-0.4
Nc1ccc2c(c1)C/C(=C/c1ccco1)C2=O	10.7	7.7	·	-19.3	71.8*	-0.3
O=S(=O)(NCC(c1cccnc1)N1CCc2ccccc2C1)c1ccccc1 (centres undefined)	11.3	5.6	-1.1	5.5	20.6	-0.4
COc1ccc(C(=O)NCCN2Cc3ccccc3OCC2=O)cn1	·	·	·	-5.0	·	·
CN1CC(=O)N(CC(=O)Nc2ccc3c(c2)CCC3)C1=O	-2.4	-6.0	8.4	-1.8	17.7	35.6*	Vc quorum ag-2=0.0
CC(C)c1ccc(/C=C(\C#N)C(=O)Nc2ccc(N3CCCCC3)cc2)cc1	·	·	·	30.0	·	·
O=S(=O)(/N=C/c1c(O)ccc2ccccc12)c1ccccc1	-16.6	-3.4	0.4	·	53.9*	-0.3
Cn1c(SCc2cnc(-c3ccccc3)s2)nnc1C1COc2ccccc2O1 (centres undefined)	1.0	2.7	·	-15.1	-10.8	26.6*	Vc quorum ag-2=31.0
O=c1[nH]c2ccccc2n1Cc1ccc(Cl)cc1	5.0	-8.1	·	0.7	27.1	16.7*	Vc quorum ag-2=0.7
CCCn1nnnc1NCc1ccc(OC)cc1OC	2.6	0.3	0.6	-2.9	9.4	+	Vc quorum ag-2=i
COc1ccc(-c2noc(CCC(=O)N3CCN(c4cccc(C(F)(F)F)c4)CC3)n2)cc1	13.7	-1.4	·	-7.9	28.6	25.0*	Vc quorum ag-2=0.5
Cc1ccc2onc(CC(=O)O)c2c1	-8.0	2.9	·	-20.4	8.2	23.7	Vc quorum ag-2=0.1
CC1Cn2c(nc3sc4c(c3c2=O)CC(C)(C)OC4)N1CCO (centres undefined)	-31.5	4.2	-0.2	2.5	53.0*	0.9
Cc1ccc(OCCCC(=O)N(C)CC(=O)Nc2ccccc2Cl)cc1	-2.3	-3.1	1.2	-4.3	·	12.5	Vc quorum ag-2=0.0
O=C(c1ccsc1)N1CC(c2nc(-c3ccc[nH]c3=O)no2)C1	·	·	·	-9.0	·	·
Cc1nc(N2CCOCC2)nc(C)c1NC(=O)Nc1cccc(C(F)(F)F)c1	·	·	·	-22.0	·	·
Cc1nn([C@H]2CCS(=O)(=O)C2)c(C)c1N1CCN(C(=O)C2CCN(S(C)(=O)=O)CC2)CC1	·	·	·	-11.0	·	·
O=C(NC(=S)Nc1ccc(O)cc1)c1cncc(Br)c1	9.5	-9.6	14.6*	-2.2	·	-0.9
CCCS(=O)(=O)N1CCCc2ccc(NS(=O)(=O)c3cccc(C)c3)cc21	·	·	·	1.0	·	·
O=C(Nc1ccc(N2CCOCC2)cc1)C1CCCN(S(=O)(=O)c2ccccc2)C1 (centres undefined)	-0.2	14.9	·	7.2	25.4	3.6
Cc1cc(C)cc(N=c2c([N+](=O)[O-])nn(-c3cccc(Cl)c3)n2O)c1	3.5	-10.3	·	36.0	24.9	-0.2
CC(C)C[C@@H](CN1CCCC1CN1C(=S)NC[C@@H]1Cc1ccccc1)N1C[C@H](Cc2ccc(O)cc2)N(CCc2ccccc2)C1=S (some centres undefined)	15.3	-13.2	0.6	·	·	·
CCOCC(=O)N1CCN(Cc2nc3ccccc3[nH]2)CC1	·	·	·	-7.0	·	·
Cc1c(C(=O)N(C)C)sc2nc(-c3ccccn3)[nH]c(=O)c12	13.6	-5.4	·	47.0*	19.4	i
Cc1nn(-c2ccccc2)c(C)c1NC(=O)COC(=O)c1cc(Br)ccc1O	-1.0	9.2	-0.4	-5.7	·	26.8	Vc quorum ag-2=0.6
